Assay results as given in article PMC12136788.
Over roughly 24,000 sequences, “enrichment r” has its median near 0.99; the highest 2% begin near 3.7. For the sample, the highest values were picked, then their nearest neighbours and some sequences at random.

T1: UNK ZnF1-3 (human, UniProt Q9C0B0 31-174)
T1 sequence: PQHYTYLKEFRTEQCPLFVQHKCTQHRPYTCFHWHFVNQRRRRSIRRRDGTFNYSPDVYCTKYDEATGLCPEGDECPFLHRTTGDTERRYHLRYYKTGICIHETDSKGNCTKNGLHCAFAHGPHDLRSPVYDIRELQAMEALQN

B1: chr3:9412954:9412955:+_ENSG00000134077_ENST00000452837|hu_mus|hu_hu_hu_mus_False|58_68 (ssRNA)
RNA: GGGAGUUCUACAGUCCGACGAUCGGUUGAUAUCUCUUCUUUGAUGGCUGGAUUUUCAUAAUAGUCCAAGAUAUGAGAAUCUAAAGCGCUGCUGGCAUGCUUUUUCUUACCAUCUUUCUCAUCUGCUUUGUCUCCUUGUCCACACAACAGAGGAUUGAGCAUCA
B2: chr16:94664741:94664742:+_ENSMUSG00000040785_ENSMUST00000117648|mus_hu|mus_mus_mus_hu_False|1_78 (ssRNA)
RNA: GGGAGUUCUACAGUCCGACGAUCUGGUACUGAUCUUGGUAGCUGAUAUUCAGGAGAAAUGUUGGCCAAGGGUGUAUAUAUGCUGGUGUACUGGGGCAAACCUGGUAACACGUUUAUGUAUGCUGGCGGUGUCUGGGUGCCAAACAACAGAGGAUUGAGCAUCA
B3: chr5:37680062:37680063:+_ENSMUSG00000029121_ENSMUST00000031004|mus_hu|mus_mus_mus_hu_False|1_8 (ssRNA)
RNA: GGGAGUUCUACAGUCCGACGAUCUUUGGGUGUAGCUGGUACCUCGUACACAGGACCGUCAUACAUGCCCCUGGAAACCCCUUGCAAUCCAAAAACCUUAUUCCUGAUUUUGACGCGCUGGUACAGGUGCUCUGGGAAUGGCUUCAACAGAGGAUUGAGCAUCA
B4: chrX:98862621:98862622:+_ENSMUSG00000034160_ENSMUST00000044475|mus_hu|mus_mus_mus_hu_False|18_28 (ssRNA)
RNA: GGGAGUUCUACAGUCCGACGAUCCUGCAUCUCCUUUAGAGUGUUUCCCAUAUUAGAGUAGGCAUCAGCAAAGGUAGGACUGAUUCGAAUAGCCUCCUUAUAAUGCAUCAGUGCUUCCUGCAGCUUGCCCUGCUGCUGCAGUACCAACAGAGGAUUGAGCAUCA
B5: chr7:135840685:135840686:-_ENSMUSG00000048170_ENSMUST00000057557|mus_mus|FALSE|FALSE (ssRNA)
RNA: GGGAGUUCUACAGUCCGACGAUCCAACUCCCUUGAUUUAUCAAGGCCGACCCUGUUUCCUUGGUUAGCAGGGAAGAAUCUAAGGGACCACUGAUUGAUCUUCACACACAGCAGAUGAGAUUAACAGCAAGGUUCUAACUUUUCCAACAGAGGAUUGAGCAUCA
B6: 128051196_128051651_161_3pUTR_ENSG00000163161_ENST00000285398|human|control|control (ssRNA)
RNA: GGGAGUUCUACAGUCCGACGAUCCGCCGCCGAGGGAACCGCUUCCUGAGGGUCGUUCCCCGGGGCGUCCUCUUCAUCAUCCUCUUCAUCCUCAUAGUGCCGCUUCCUGGAUUUCUUCUUGUCGCGGUCCGCUCGGUCUCUUUUCAACAGAGGAUUGAGCAUCA

Target: T1, UNK ZnF1-3
Test: nsRBNS (natural sequence RNA bind-n-seq); RBNS binding buffer (assumed for nsRBNS): 25 mM Tris pH 7.5, 150 mM KCl, 3 mM MgCl2, 0.01% Triton X-100, 500 ug/ml BSA, 20 U/ml SUPERase-In, 4 C; UNK is unkempt and MSI1 is Musashi-1; names of the RNAs are library labels; protein concentration not given here; high values mean tight binding

How did the binding signal turn out when B1 was run?
Its binding signal is 0.465 enrichment R.

For B2, which binding signal is on record?
The binding signal was 0.93 enrichment R.

B3 was tested. Which binding signal did it give?
Its binding signal is 0.776 enrichment R.

Which binding signal does the source give for B4 here?
The binding signal was 1.08 enrichment R.

For B5, which binding signal is on record?
The binding signal was 1.03 enrichment R.

Which binding signal does the source give for B6 here?
Its binding signal is 0.493 enrichment R.
